In PubChem BioAssay AID493073 (Broad Institute, 2011):
Among all 1,200 compounds or so, about 810 (68%) were called active. No rule for the calls is given here. So high a share suggests a set chosen from earlier hits. The list is a sample of the results. Potency and affinity values are given separately.

Assay: reducers of TRPM1 reporter luminescence, concentration series – cell-based, SK-MEL-5, cherry-picked, set 3, MITF inhibitor project, dose response (AID 493073)
Conditions: SK-MEL-5 TRPM1 promoter luciferase, 24 h; series mostly up to 35 µM

outcome, inactive:
Cc1ccc(OCC(=O)Nc2ccccc2F)cc1, Fc1cccc(Cl)c1CSc1nnc(-c2ccncc2)o1, CSc1nc(N)n2nc(-c3ccc(Cl)cc3)cc2n1, COc1ccc(NC(=O)Nc2ccc(F)c(F)c2)c(OC)c1, O=[N+]([O-])c1ccccc1OCCOc1ccccc1[N+](=O)[O-], O=C(c1cc2ccccc2oc1=O)N(Cc1ccccc1)C1CCS(=O)(=O)C1 (configuration not stated), O=C(CCCc1ccccc1)N1CCN(C2CCCCC2)CC1, c1ccc(OCc2nc3ccccc3[nH]2)cc1, N=C1C(c2nc3ccccc3[nH]2)=C(O)CN1C1CCCCC1, Cc1c(C(=O)N(CCO)Cc2ccccc2)oc2c(F)cccc12, Cc1ccc(NC(=O)Cc2noc3ccccc23)cc1, C=CCNC(=O)c1ccc2nc(Cc3ccc(OC)cc3)oc2c1, Cc1c(C(=O)Nc2ccc(S(=O)(=O)N(C)C3CCN(C)CC3)cc2)oc2c(Cl)cccc12, c1ccc(CSc2nnc(-c3ccco3)n2Cc2ccco2)cc1, Cc1cccc(NC(=O)Cc2ccc(Br)cc2)n1, O=C(NC1CC1)C1CCN(S(=O)(=O)c2ccc(Cl)c([N+](=O)[O-])c2)CC1, CN(c1ccc(O)cc1)c1nc(O)c(C2=c3ccccc3=NC2=O)s1, CCOC(=O)c1cc(-c2ccc(OC)cc2)n[nH]1, COc1c(C)cccc1C(=O)Nc1ccc(N2CCN(S(C)(=O)=O)CC2)cc1, Cc1ccc2oc(Nc3nc(C)c(C)c(C)n3)nc2c1, Cc1c(OCC(=O)NC2CC(C)(C)NC(C)(C)C2)ccc2c1oc(=O)c1ccccc12, O=C1c2ccccc2C(=O)N1CCSc1ccccc1, COc1cc(OC)cc(C(=O)Nc2ccc3c(c2)OCCO3)c1, CN(C)CCNC(=O)/C(=C/c1ccc(-c2ccc(Cl)cc2)o1)NC(=O)c1ccccc1, CN(C)/C=N/c1ncc(C(=O)c2ccccc2)s1, COc1ccc(-c2csc(N(C)C(=O)c3ccco3)n2)cc1, CC(=O)c1sc(N/N=C\c2ccc(N(C)C)cc2)nc1C, Cc1csc(N/N=C/c2ccc([N+](=O)[O-])cc2)n1, C(=N\Nc1cc(N2CCCCC2)ncn1)/c1ccco1, O=C(/C=C/c1ccccc1Cl)NC1CCCCC1, N#C/C(=C\c1c[nH]c2ccccc12)C(=O)NC1CC1, N#C/C(=C\c1cccs1)C(=O)NCC1CCCO1 (configuration not stated), CCC1CCCCN1CCCNC(=O)c1cn(CC)c2ccc(S(=O)(=O)N(C)C3CCCCC3)cc2c1=O (configuration not stated), O=C(Cn1nnc(-c2ccccc2Cl)n1)N1CCCCC1, COc1ccc(CCC(=O)N2CCc3ccccc32)cc1, Cc1ccc(C(=O)Nc2ccccc2Cl)cc1, Cc1ccc(C(=O)NC2=NCCS2)cc1Cl, COc1ccc2c(c1OC)C(=O)N(c1ccc(C)cc1)C2, ClC1(Cl)CC1CSc1nnc(-c2ccncc2)o1 (configuration not stated), CCC(=O)NCCc1nc2cc(NC(=O)c3cccc([N+](=O)[O-])c3)ccc2n1C, O=C(Nc1nnc(Cc2ccccc2)s1)c1ccccc1, CC1(C)Cc2c(sc(NC(=O)Nc3ccccc3)c2C(N)=O)CO1, COC(=O)c1c(NC(=O)c2nc3ccccc3s2)sc2c1CC(C)(C)NC2(C)C, CCC(=O)Nc1cc(C(=O)OCC(=O)c2ccccc2Cl)ccc1C, N#Cc1cnn2cc(CCN3CCOCC3)c(-c3ccc(F)cc3)nc12, CC(C)N1C(=O)S/C(=C\c2ccc(-c3ccc(Cl)c(C(=O)O)c3)o2)C1=O, OCC1CCCC(n2cnc3c(=S)nc[nH]c32)O1 (configuration not stated), O=C(Nc1ccccc1Cl)Nc1cccc2cccnc12, O=C(c1cc2ccccc2oc1=O)N1CCN(c2ncccn2)CC1, CCOc1ccc(C(=O)N2CCc3ccccc32)cc1, O=C(NCCNc1ccccc1[N+](=O)[O-])c1cc(F)c(F)cc1Cl, Cc1cc2oc3ccc(NCCC4CCCN4C)cc3c(=O)c2cc1C (configuration not stated), CS(=O)(=O)c1ccc2nc(NC(=O)c3ccccc3)sc2c1, CC1Cc2ccccc2N1C(=O)c1ccc(Br)o1 (configuration not stated), CCNC(=O)CC1C(=O)N(c2ccc(F)cc2)C(=O)N1CCc1ccc(OC)cc1 (configuration not stated), COc1ccc(C(=O)CCNc2ccc(F)cc2)cc1, CCN1CCN(c2ccc(S(=O)(=O)N3CCCCC3)cc2NC(=O)/C=C/c2cccc(OC)c2OC)CC1, N/C(=N\OC(=O)c1ccc([N+](=O)[O-])cc1)c1ccc(Br)cc1, COc1ccccc1N1CCN(/N=C/c2ccc([N+](=O)[O-])cc2)CC1, Cc1ccc(NC(=O)c2ccccc2)cc1, Cc1ccccc1C(=O)O/N=C(\N)c1ccc([N+](=O)[O-])cc1, O=C(Nc1ccc(-c2cn3c(n2)SCC3)cc1)c1ccco1, CC(=O)COc1ccc2cc(-c3ccccc3)c(=O)oc2c1, Cc1ccc(CC(=O)Nc2ccc(Cl)cn2)cc1, O=C(N/N=C/C=C/c1ccccc1)c1ccccn1, O=C(NC1=NCCS1)c1ccc(Cl)c(Cl)c1, COc1ccc(NC(=O)C2COc3ccccc3O2)cc1 (configuration not stated), Cc1ccc(Nc2nnc(-c3ccccc3N)o2)cc1C, COCc1cc(C)nc2sc(C(=O)Nc3cccc(OC)c3)c(N)c12, COc1ccc(/C=C/C(=O)NC(=S)N2CCN(c3ccccc3OC)CC2)cc1, c1cnc(SCCOc2ccc3c(c2)CCC3)nc1, O=C(Nc1ccccn1)c1ccc(Br)s1, Cc1cc(N2CCOCC2)n2ncc(-c3ccccc3Cl)c2n1, CC(=C/c1ccco1)/C=N/N1CCN(c2ccccc2)CC1, CCN(CC(=O)Nc1ccc2c(c1)OCCO2)C(=O)c1ccc([N+](=O)[O-])s1, Cc1ccc(NC(=O)c2cc(N3C(=O)C=CC3=O)ccc2N2CCOCC2)cc1Cl, CS(=O)(=O)N1CCN(c2nc3ccc(Cl)cc3s2)CC1, CCN(CC)C(=O)CCCOc1ccc(Cl)cc1Cl, O=C(Nc1ccccc1F)C(=O)Nc1cccc2ccccc12, COc1cc2ccccc2cc1C(=O)Nc1ccc(N2CCN(C)CC2)cc1, CCOc1ccc(N/C=C/C(=O)c2ccc(OC)c(OC)c2)cc1, CCOc1cccc(C(=O)NC2=NCCS2)c1, CCCOC(=O)c1ccc(NC(=O)C2CCCO2)cc1 (configuration not stated), O=[N+]([O-])c1cc(C(F)(F)F)ccc1NCCc1ccccn1, COc1cccc(NC(=O)c2cnn(-c3ccccc3)c2C)c1, Cc1ccc(OCC(=O)Nc2cccc(C)n2)c(C)c1, Cc1cccc(OCC(=O)Nc2cccc(O)c2)c1, COc1cccc(NC(=O)c2cc3ccccc3cc2OC)c1, O=C(/C=C/c1ccc2c(c1)OCCO2)c1ccccc1, O=C(Nc1ccccc1F)c1ccc2c(c1)OCO2, CC(=O)N(c1nnc(-c2cccc(C)c2)s1)C1CCCC1, C/C(=N\Nc1nccnc1Cl)c1ccc(O)c(C)c1, CCCOc1ccc(-c2c(=O)n(O)c3ccccc3[n+]2[O-])cc1, COc1ccc(C(=O)CN2Cc3ccccc3C2=N)cc1, CN1CCN(CCCOc2ccc(-c3ccccc3)cc2)CC1, O=C(c1ccc(F)cc1)N1CCC(c2ccccc2)C1 (configuration not stated), COc1ccc(NC(=O)c2cc3ccccc3oc2=O)c(OC)c1, COc1ccc2oc(=O)c(C(=O)Nc3ccccc3C)cc2c1, COc1ccc(N/C=C\C(=O)c2ccc3ccccc3c2)cc1, COc1ccc(COC(=O)c2n[nH]c3ccccc23)cc1F, Cc1ccc(C(CNS(=O)(=O)c2ccc(Br)cc2)N2CCN(C)CC2)cc1 (configuration not stated), COc1ccc(/C=C/c2cc(C(F)(F)F)on2)cc1, Cc1cccc(OCc2nc3ccccc3n2C)c1, O=C(/C=C/c1ccc2c(c1)OCO2)N1CCCCC1, O=C(Nc1ccccc1)C1Cc2ccccc2CN1C(=O)c1ccco1 (configuration not stated), CC(C)C(=O)Nc1ccc2nn(-c3ccc(F)cc3)nc2c1, CC(=O)Oc1ccc(C)cc1-n1nc2ccccc2n1, CCOCCCNC(=O)/C(C#N)=C/c1ccc([N+](=O)[O-])o1, Cc1nc(NCCOc2ccccc2)sc1C(=O)Nc1ccccc1, CCOC(=O)c1ccc2nc(C)c(CCC(C)=O)c(Cl)c2c1, O=C(Cc1ccccc1)Nc1ccc(NC(=O)c2ccco2)nc1, CCOC(=O)c1sc(NC(=O)Nc2ccc(Cl)cc2)nc1C, COc1ccc2oc(=N)c(C(=O)Nc3ccccc3Cl)cc2c1, Cn1c(/C(C#N)=C/c2ccc(-c3ccc(S(N)(=O)=O)cc3)o2)nc2ccccc21, COc1ccc(/C=N/Nc2ccccn2)cc1OC, S=c1[nH]nc(-c2ccco2)n1/N=C/C(Cl)=C/c1ccccc1, Nc1ccccc1SC1CC(=O)N(c2ccc3c(c2)OCCO3)C1=O (configuration not stated), COc1ccccc1N1CCN(/N=C/c2cccc(Cl)c2)CC1, Cc1csc(NC(=O)Cc2c(F)cccc2Cl)n1, Clc1ccc(-c2noc(CN3CCOCC3)n2)cc1, Cc1ccc(NC(=O)c2cnc3ccccc3n2)cc1C, O=C(CC(=O)c1ccccc1)Nc1ccccc1
